Laboratory results reported in the supplement of paper PMC10849652.
About 8,800 targets were measured; listed, in parts, are those with a hit and a random draw of the rest. About 0.5% of all pairs of compound and target were hits.

Assays:
Assay in all cases: log2 fold change, soluble protein after heating vs DMSO (PISA); higher = thermal stabilisation; K562 lysate, 10 uM; active = over 0.2 and 3.5 SD of the protein, either way, in both replicates (recomputed)
[1] = compound: CCCS(=O)(=O)Nc1ccc(F)c(C(=O)c2c[nH]c3ncc(-c4ccc(Cl)cc4)cc23)c1F [vemurafenib]
Procedure, shortened: (§1)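 Following dounce homogenisation of K562 pellets in PBS pH 7.4 with 1 mM MgCl2, crude extract at 1 mg/mL protein was incubated for 30 min with 10 μM compound. Aliquots were then heated for 3 min over 48°C-58°C and pooled, NP-40 was added to 0.5% at 4°C, and soluble protein was recovered as the supernatant at 21,000xg for 90 min. Channel-sum-equalised TMTpro 16plex LC-MS/MS quantified this protein. Each value, from duplicates, is a log-two fold change in thermal stability relative to solvent controls.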

[2] = compound: CCCS(=O)(=O)Nc1ccc(F)c(C(=O)c2c[nH]c3ncc(Cl)cc23)c1F
Procedure, shortened: as §1

[3] = compound: CCN(CCCOc1ccc2c(Nc3cc(CC(=O)Nc4cccc(F)c4)[nH]n3)ncnc2c1)CCOP(=O)(O)O [barasertib]
Procedure, shortened: as §1

[4] = compound: CC[C@@H]1C(=O)N(C)c2cnc(Nc3ccc(C(=O)NC4CCN(C)CC4)cc3OC)nc2N1C1CCCC1
Procedure, shortened: as §1

[5] = compound: CC[C@@H]1C(=O)N(C)c2cnc(Nc3ccc(C(=O)N[C@H]4CC[C@H](N5CCN(CC6CC6)CC5)CC4)cc3OC)nc2N1C(C)C [volasertib]
Procedure, shortened: as §1

[6] = compound: CCn1c(C(=O)N(C2CC2)C2CC2)cc2c3c(ncn3C)c(Nc3cc(C)n(C)n3)nc21
Procedure, shortened: as §1

[7] = compound: CCn1cc(-c2ccnc3[nH]c(-c4cccc(CN(C)C)c4)cc23)c(-c2ccc(NC(=O)N(C)C)cc2)n1
Procedure, shortened: as §1

[8] = compound: CN1CCC(CNc2ccc3ncc(-c4cccc(OC(F)(F)F)c4)n3n2)CC1
Procedure, shortened: as §1

[9] = compound: CN1CCN(CCOc2cc(OC3CCOCC3)c3c(Nc4c(Cl)ccc5c4OCO5)ncnc3c2)CC1 [saracatinib]
Procedure, shortened: as §1

[10] = compound: CN1CCN(c2nc(C3=C(c4c[nH]c5ccccc45)C(=O)NC3=O)c3ccccc3n2)CC1 [sotrastaurin]
Procedure, shortened: as §1

[11] = compound: CN1CC[C@H](c2c(O)cc(O)c3c(=O)cc(-c4ccccc4Cl)oc23)[C@H](O)C1 [alvocidib]
Procedure, shortened: as §1

[12] = compound: CN1CCc2c(c3ccccc3n2Cc2ccc(C(=O)NO)cc2)C1 [Tubastatin A]
Procedure, shortened: as §1

[13] = compound: CNC(=O)C1=CC=CC=C1NC2=NC(=NC=C2Cl)NC3=C(C=C(C=C3)N4CCOCC4)OC
Procedure, shortened: as §1

[14] = compound: CNC(=O)c1ccc(Nc2ncc(C(F)(F)F)c(NCc3nccnc3N(C)S(C)(=O)=O)n2)cc1 [defactinib]
Procedure, shortened: as §1

[15] = compound: CNc1nc(-c2ccc3c(N)n[nH]c3c2)cc(N2C[C@@H](C(=O)NC3CCCCC3)CC[C@H]2C)n1
Procedure, shortened: as §1

[16] = compound: COC(=O)N[C@@H](C)CNc1nccc(-c2cn(C(C)C)nc2-c2cc(Cl)cc(NS(C)(=O)=O)c2F)n1 [encorafenib]
Procedure, shortened: as §1

[17] = compound: COC(=O)[C@H](CCSC)NC(=O)C1=C(C=C(C=C1)NC[C@H](CS)N)C2=CC=CC=C2
Procedure, shortened: as §1

[18] = compound: COc1cc(Nc2ncc3c(n2)-c2ccc(Cl)cc2C(c2c(F)cccc2OC)=NC3)ccc1C(=O)O [alisertib]
Procedure, shortened: as §1

[19] = compound: COc1cc2nc(-c3cc(F)ccc3O)nc(N[C@@H]3CNC[C@H]3C(C)(C)O)c2cc1OC
Procedure, shortened: as §1

[20] = compound: COc1cc2ncnc(Nc3ccc(F)c(Cl)c3)c2cc1OCCCN1CCOCC1 [gefitinib]
Procedure, shortened: as §1

Measured: log2 fold change

ZMYM2 (UniProt Q9UBW7)
Chain of UniProt Q9UBW7 (Q9UBW7 whole entry, looked up): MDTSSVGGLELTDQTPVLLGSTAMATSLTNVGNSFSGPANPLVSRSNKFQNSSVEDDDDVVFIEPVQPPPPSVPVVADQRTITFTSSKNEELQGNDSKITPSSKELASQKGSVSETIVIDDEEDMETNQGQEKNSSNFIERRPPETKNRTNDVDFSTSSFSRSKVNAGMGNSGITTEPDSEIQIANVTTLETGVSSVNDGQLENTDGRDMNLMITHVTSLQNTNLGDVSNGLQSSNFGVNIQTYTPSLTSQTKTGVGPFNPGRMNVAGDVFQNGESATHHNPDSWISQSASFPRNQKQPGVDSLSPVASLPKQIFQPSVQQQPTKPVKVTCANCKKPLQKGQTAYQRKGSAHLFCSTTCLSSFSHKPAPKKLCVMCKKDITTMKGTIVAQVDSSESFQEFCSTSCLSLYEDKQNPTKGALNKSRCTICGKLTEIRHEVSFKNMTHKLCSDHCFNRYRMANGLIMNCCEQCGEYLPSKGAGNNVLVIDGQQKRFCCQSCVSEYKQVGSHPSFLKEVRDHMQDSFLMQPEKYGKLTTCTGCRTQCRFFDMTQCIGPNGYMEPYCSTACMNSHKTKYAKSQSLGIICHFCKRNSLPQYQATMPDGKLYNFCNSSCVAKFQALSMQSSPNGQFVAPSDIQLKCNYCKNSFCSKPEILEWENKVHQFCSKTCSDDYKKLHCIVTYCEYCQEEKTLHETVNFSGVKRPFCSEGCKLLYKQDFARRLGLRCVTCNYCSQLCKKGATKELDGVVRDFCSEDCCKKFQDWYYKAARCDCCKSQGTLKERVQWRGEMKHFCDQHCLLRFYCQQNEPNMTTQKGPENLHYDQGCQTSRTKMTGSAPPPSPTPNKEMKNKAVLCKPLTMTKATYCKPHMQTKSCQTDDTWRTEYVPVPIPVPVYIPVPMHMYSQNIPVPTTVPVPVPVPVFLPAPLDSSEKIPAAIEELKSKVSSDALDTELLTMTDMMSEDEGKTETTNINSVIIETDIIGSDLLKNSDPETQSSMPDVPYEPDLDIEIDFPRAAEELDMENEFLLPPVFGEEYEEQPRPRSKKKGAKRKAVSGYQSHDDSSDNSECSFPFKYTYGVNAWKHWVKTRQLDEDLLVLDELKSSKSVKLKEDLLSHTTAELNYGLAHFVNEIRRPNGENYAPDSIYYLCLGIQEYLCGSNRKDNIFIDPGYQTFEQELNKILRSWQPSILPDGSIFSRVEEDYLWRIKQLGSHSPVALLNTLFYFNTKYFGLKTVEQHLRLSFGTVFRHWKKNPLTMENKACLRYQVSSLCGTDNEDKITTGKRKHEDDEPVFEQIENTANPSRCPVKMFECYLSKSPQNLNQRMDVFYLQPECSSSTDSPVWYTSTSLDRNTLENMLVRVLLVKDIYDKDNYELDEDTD
inactive: [1] 0.004 | [2] 0.101 | [3] -0.016 | [4] -0.034 | [5] -0.253 | [6] -0.119 | [7] 0.025 | [8] -0.196 | [9] 0.018 | [10] -0.008 | [11] 0.076 | [12] -0.155 | [13] 0.003 | [14] 0.121 | [15] -0.021 | [16] -0.214 | [17] -0.018 | [18] -0.077 | [19] 0.087 | [20] 0.06

ZNHIT6 (UniProt Q9NWK9)
Chain of UniProt Q9NWK9 (Q9NWK9 whole entry, looked up): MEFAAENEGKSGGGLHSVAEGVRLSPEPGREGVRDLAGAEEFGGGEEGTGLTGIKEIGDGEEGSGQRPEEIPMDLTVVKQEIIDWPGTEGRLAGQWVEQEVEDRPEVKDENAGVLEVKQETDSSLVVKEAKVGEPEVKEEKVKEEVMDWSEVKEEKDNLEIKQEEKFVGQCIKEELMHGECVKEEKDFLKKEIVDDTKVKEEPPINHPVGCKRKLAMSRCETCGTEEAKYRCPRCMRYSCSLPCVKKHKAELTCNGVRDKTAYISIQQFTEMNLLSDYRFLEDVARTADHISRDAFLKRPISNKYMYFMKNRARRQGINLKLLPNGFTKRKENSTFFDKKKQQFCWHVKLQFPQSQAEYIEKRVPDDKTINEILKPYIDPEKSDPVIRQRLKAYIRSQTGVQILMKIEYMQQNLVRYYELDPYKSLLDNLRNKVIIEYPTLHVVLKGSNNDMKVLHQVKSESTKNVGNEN
inactive: [1] -0.001 | [2] 0.035 | [3] 0.009 | [4] 0.023 | [5] -0.016 | [6] 0.05 | [7] 0.089 | [8] -0.071 | [9] -0.029 | [10] -0.005 | [11] 0.004 | [12] -0.046 | [13] 0.034 | [14] -0.04 | [15] 0.086 | [16] 0.037 | [17] 0.118 | [18] -0.021 | [19] -0.022 | [20] 0.008

VANGL1 (UniProt Q8TAA9)
Chain of UniProt Q8TAA9 (Q8TAA9 whole entry, looked up): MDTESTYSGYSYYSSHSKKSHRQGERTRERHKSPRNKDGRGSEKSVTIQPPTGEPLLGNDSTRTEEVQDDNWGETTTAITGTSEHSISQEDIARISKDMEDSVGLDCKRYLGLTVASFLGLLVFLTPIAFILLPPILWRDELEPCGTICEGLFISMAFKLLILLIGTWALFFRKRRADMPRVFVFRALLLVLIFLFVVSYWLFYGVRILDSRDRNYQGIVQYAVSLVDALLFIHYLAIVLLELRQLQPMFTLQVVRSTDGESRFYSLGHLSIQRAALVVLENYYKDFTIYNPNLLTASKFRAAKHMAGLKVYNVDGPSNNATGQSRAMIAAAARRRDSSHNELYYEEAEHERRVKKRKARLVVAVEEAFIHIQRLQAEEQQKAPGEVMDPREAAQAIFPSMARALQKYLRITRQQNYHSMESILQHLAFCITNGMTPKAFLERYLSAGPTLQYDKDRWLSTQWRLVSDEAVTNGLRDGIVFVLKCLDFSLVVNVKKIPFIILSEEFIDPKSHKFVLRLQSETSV
inactive: [1] -0.075 | [2] 0.023 | [3] 0.101 | [4] 0.004 | [5] -0.009 | [6] 0.105 | [7] -0.088 | [8] 0.058 | [9] 0.044 | [10] 0.125 | [11] 0.005 | [12] 0.088 | [13] -0.054 | [14] 0.078 | [15] 0.054 | [16] -0.011 | [17] -0.072 | [18] -0.023 | [19] -0.071 | [20] 0.011

USP8 (UniProt P40818)
Chain of UniProt P40818 (P40818 whole entry, looked up): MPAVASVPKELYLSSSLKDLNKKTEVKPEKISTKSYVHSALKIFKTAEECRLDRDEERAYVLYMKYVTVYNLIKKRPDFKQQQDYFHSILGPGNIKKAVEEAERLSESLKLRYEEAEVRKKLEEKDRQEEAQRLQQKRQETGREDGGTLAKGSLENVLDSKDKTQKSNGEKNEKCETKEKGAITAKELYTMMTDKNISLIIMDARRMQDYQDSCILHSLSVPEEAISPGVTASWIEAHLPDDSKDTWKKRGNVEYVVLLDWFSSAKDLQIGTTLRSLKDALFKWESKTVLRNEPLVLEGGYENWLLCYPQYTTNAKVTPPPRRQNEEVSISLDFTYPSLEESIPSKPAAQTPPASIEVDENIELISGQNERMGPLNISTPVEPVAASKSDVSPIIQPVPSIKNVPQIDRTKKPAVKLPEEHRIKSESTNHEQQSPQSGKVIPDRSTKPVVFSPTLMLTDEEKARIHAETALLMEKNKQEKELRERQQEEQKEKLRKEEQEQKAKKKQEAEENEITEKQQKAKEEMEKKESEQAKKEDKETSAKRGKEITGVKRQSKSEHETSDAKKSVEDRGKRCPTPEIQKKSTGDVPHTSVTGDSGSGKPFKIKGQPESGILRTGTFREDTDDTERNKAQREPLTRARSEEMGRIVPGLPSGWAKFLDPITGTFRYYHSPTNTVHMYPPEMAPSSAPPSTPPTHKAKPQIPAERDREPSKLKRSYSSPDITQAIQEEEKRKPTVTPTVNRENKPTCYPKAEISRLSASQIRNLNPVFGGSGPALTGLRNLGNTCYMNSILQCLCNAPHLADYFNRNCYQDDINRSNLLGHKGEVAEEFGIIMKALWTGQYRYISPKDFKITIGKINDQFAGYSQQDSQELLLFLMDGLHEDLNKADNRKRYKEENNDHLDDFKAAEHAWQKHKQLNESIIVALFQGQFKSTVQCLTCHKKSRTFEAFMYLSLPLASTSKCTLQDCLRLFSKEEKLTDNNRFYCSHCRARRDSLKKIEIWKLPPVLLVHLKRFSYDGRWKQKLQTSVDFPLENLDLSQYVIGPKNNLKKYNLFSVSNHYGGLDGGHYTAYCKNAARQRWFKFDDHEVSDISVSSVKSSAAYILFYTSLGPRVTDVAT
inactive: [1] 0 | [2] 0.015 | [3] 0.001 | [4] -0.008 | [5] -0.05 | [6] 0.033 | [7] -0.002 | [8] -0.063 | [9] -0.006 | [10] -0.021 | [11] 0.023 | [12] -0.018 | [13] 0.014 | [14] 0.02 | [15] 0.005 | [16] 0.004 | [17] 0.102 | [18] -0.011 | [19] 0.002 | [20] 0.015

ZNF318 (UniProt Q5VUA4)
inactive: [1] 0.089 | [2] 0.025 | [3] 0.077 | [4] 0.025 | [5] 0.011 | [6] -0.007 | [7] 0.086 | [8] -0.033 | [9] 0.079 | [10] 0.047 | [11] 0.033 | [12] -0.177 | [13] 0.034 | [14] -0.055 | [15] -0.002 | [16] 0.03 | [17] 0.117 | [18] 0.03 | [19] 0.142 | [20] 0.025

VRK2 (UniProt Q86Y07)
Chain of UniProt Q86Y07 (Q86Y07 whole entry, looked up): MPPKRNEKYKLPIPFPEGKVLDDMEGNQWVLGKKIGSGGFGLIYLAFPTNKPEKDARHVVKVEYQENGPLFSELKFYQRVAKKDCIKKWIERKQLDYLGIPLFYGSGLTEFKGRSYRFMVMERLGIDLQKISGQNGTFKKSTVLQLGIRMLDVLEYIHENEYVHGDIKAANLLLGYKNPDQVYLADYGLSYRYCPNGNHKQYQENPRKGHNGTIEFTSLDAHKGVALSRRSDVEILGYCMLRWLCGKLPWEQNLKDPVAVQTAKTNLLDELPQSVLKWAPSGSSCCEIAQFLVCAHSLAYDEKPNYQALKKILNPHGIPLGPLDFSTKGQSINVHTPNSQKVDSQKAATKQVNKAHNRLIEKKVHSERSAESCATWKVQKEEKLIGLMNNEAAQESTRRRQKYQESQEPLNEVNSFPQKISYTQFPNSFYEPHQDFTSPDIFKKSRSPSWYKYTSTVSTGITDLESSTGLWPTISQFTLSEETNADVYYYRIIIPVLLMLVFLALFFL
active: [11] 0.503
inactive: [1] 0.113 | [2] 0.148 | [3] 0.048 | [4] -0.032 | [5] -0.008 | [6] 0.01 | [7] -0.104 | [8] 0.182 | [9] -0.022 | [10] 0.151 | [12] -0.017 | [13] 0.067 | [14] 0.156 | [15] -0.044 | [16] -0.068 | [17] 0.032 | [18] -0.033 | [19] 0.008 | [20] -0.08

XPOT (UniProt O43592)
Chain of UniProt O43592 (O43592 whole entry, looked up): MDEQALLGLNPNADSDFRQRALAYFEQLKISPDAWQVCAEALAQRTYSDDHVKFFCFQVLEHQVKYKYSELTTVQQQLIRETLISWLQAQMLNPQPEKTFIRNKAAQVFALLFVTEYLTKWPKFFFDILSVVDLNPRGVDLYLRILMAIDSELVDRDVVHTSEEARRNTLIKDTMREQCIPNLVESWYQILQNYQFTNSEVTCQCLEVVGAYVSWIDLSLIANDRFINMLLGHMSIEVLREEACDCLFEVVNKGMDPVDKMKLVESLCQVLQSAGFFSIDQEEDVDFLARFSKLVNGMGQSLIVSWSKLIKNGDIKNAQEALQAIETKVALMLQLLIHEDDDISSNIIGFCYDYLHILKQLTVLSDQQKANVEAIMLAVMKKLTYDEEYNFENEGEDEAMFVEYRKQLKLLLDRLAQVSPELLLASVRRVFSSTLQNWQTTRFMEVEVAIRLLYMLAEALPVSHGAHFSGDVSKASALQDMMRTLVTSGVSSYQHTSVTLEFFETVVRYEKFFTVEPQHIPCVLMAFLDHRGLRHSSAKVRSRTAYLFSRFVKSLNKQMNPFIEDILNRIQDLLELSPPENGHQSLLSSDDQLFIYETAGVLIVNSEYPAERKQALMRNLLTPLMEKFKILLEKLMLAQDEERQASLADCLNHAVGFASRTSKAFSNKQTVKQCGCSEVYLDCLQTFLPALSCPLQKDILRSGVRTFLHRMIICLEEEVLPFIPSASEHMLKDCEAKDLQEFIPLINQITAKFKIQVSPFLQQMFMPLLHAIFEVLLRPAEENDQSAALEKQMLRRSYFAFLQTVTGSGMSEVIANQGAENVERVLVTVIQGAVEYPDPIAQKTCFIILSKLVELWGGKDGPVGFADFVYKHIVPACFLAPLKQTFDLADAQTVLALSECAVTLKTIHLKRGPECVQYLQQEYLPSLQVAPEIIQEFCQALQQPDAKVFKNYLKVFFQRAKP
inactive: [1] -0.023 | [2] 0.014 | [3] 0.011 | [4] -0.097 | [5] -0.047 | [6] 0.036 | [7] -0.065 | [8] -0.001 | [9] -0.005 | [10] 0.002 | [11] 0.004 | [12] -0.133 | [13] -0.004 | [14] 0.011 | [15] -0.042 | [16] 0.005 | [17] -0.094 | [18] 0 | [19] 0.005 | [20] 0.01

ZHX1 (UniProt Q9UKY1)
active: [7] -0.603 | [8] 0.526
inactive: [1] -0.058 | [2] 0.057 | [3] 0.059 | [4] 0.144 | [5] -0.079 | [6] -0.056 | [9] 0.011 | [10] 0.029 | [11] -0.231 | [12] -0.194 | [13] 0 | [14] 0.034 | [15] 0.251 | [16] 0.041 | [17] 0.044 | [18] 0.013 | [19] 0.042 | [20] 0.012
